In PubChem BioAssay (NCATS):
Inconclusive results are not listed. Calls of active or inactive are those of the source. Unless noted, calls follow the shape of the dose curve; as a rule, active = well fitted curve in the direction sought with a large enough effect; inconclusive = small, poorly fitted or top-dose-only effect, or another doubt; inactive = no such curve, though single readings can be large; an effect the other way counts as inactive or inconclusive.

Experiments:
[1] = Cellular Toxicity (caspase-3) HepG2 (AID 654);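 also: cells exposed to compound for 16 hours before reading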
In short: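 Cells plated 5 hr at 37 °C, compound added, incubated 16 hr at 37 °C. Caspase-Glo 3/7 reagent followed, 20 min at room temperature, then luminescence read. Activation scored as signal increase; AC50 from Hill fit.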

[2] = Cellular Toxicity (caspase-3) Jurkat (AID 655);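 also: cells exposed to compound for 16 h at 37 °C before reading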
In short: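 Luminescent Caspase-Glo 3/7 read-out (20 min, room temperature) after 16 h compound treatment at 37 C of 5000 Jurkat cells per well. AC50 derived by Hill-equation fitting, scaled between DMSO basal and 100 uM tamoxifen stimulation.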

[3] = Cellular Toxicity (caspase-3) HUV-EC-C (AID 656)
In short: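 Luminescent Caspase-Glo 3/7 readout after 16 h, 37 °C compound exposure of HUV-EC-C endothelial cells, 1000 per well, complete medium. AC50 derived by Hill fitting, with DMSO as baseline and 100 uM tamoxifen as full activation.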

[4] = Cellular Toxicity (caspase-3) SHSY5Y (AID 657)
In short: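 Luminescent Caspase-Glo 3/7 read-out, 1 hr room temperature, follows 16 hours of compound treatment of SH-SY5Y cells at 37 °C. Normalization: DMSO basal, 10 uM staurosporine as 100%; AC50 values from Hill-equation concentration-response fits.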

[5] = Cellular Toxicity (caspase-3) BJ (AID 658)
In short: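 BJ human foreskin fibroblasts, 1000 cells/well, treated 16 hours at 37 °C in complete medium; caspase 3/7 activity by Caspase-Glo luminescence after 1 hr at room temperature. Normalized to DMSO and 10 uM staurosporine; AC50 from Hill fits.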

[6] = Cellular Toxicity (caspase-3) MRC-5 (AID 659)
In short: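 MRC-5 human normal lung fibroblasts, 1500 cells/well, treated 16 h at 37 °C in complete medium. Caspase 3/7 measured by Caspase-Glo luminescence after 1 h at room temperature. Normalized to DMSO and 10 uM staurosporine; AC50 from Hill fit.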

[7] = Cellular Toxicity (caspase-3) Mesangial (AID 660);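 also: combined caspase 3 and 7 activity read by Caspase-Glo luminescence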
In short: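 Mesangial cells, 1000/well, 5 h settle at 37 °C; compound 16 h, 37 °C; Caspase-Glo 3/7 reagent 20 min RT; luminescence. Norm.: DMSO = 0%, tamoxifen 100 uM = 100%. AC50, Hill fit.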

[8] = Cellular Toxicity (caspase-3) SK-N-SH (AID 661)
In short: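 Human neuroblastoma SK-N-SH, 1500 cells/well, 5 hr pre-incubation, then compound 16 hr, 37 °C. Caspase-Glo 3/7 reagent, 1 hr RT, luminescence. Norm. to DMSO/10 uM staurosporine; Hill-fit AC50.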

[9] = Cellular Toxicity (caspase-3) H-4-II-E (AID 663);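 also: cells exposed to compound for 16 hr before readout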
In short: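 Rat hepatoma H-4-II-E cells (1500/well) plated 5 hr, then exposed to compound titrations for 16 hr at 37 °C. Caspase-Glo 3/7 luminescence read after 20 min at RT; data normalized to DMSO and 100 uM tamoxifen, AC50 from Hill fits.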

[10] = Cellular Toxicity (caspase-3) Hek293 (AID 664);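 also: cells exposed to compound for 16 h at 37 °C before readout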
In short: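 Cells plated, 5 hr at 37 °C; compounds added; 16 hr at 37 °C; Caspase-Glo 3/7 reagent, 20 min RT; luminescence read. Activation expressed relative to DMSO and 100 uM tamoxifen, AC50 by Hill model.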

[11] = Cellular Toxicity (caspase-3) N2a (AID 665);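 also: compound exposure lasted 16 h at 37 °C before readout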
In short: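 N2a cells, 1500/well, 5 h settle at 37 °C; cpd 16 h, 37 °C; Caspase-Glo 3/7, 1 h RT; luminescence. Norm: DMSO = 0, 10 uM staurosporine = 100%. AC50, Hill fit.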

[12] = Cellular Toxicity (caspase-3) NIH 3T3 (AID 666);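 also: caspase signal read after 16 h compound exposure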
In short: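 Luminescence from aminoluciferin released by caspase-3/7 cleavage of a peptide substrate served as read-out. Mouse fibroblast NIH 3T3 cells were exposed to compounds over a concentration range for 16 hours, and AC50 values came from standard Hill modelling.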

[13] = Cellular Toxicity (caspase-3) Renal Proximal Tubule (AID 667);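 also: cells exposed to compound for 16 hours at 37 °C before detection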
In short: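 Caspase 3/7 activation measured by luminescent aminoluciferin release in primary rat proximal tubule cells after 16 hr compound exposure at 37 °C. AC50 from Hill-fitted concentration-response, scaled between DMSO and 10 uM staurosporine.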

[14] = biological target: Cytochrome P450 3A4 (Homo sapiens) (UniProt P08684); assay: qHTS Assay for Activators of Cytochrome P450 3A4 (AID 885); also: nearly all actives have a fitted effect of over 65% in size
Chain of Cytochrome P450 3A4 (Homo sapiens) (P08684 whole entry, looked up): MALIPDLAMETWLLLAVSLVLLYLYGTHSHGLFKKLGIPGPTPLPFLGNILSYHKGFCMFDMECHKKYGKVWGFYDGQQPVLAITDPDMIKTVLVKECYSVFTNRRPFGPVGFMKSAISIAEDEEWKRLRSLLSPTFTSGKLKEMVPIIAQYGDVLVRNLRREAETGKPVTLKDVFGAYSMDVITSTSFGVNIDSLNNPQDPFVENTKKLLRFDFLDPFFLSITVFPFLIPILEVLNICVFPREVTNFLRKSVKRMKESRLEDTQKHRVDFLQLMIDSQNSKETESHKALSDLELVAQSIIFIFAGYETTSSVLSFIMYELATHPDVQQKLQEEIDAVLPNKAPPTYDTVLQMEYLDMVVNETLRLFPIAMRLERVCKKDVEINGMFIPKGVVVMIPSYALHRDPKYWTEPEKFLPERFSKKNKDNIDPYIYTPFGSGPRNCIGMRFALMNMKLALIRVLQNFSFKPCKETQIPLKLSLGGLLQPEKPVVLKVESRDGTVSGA
In short: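 Steps: enzyme/substrate mix dispensed; compound added, 10 min RT; NADPH regeneration solution added, 60 min RT; luciferin detection buffer stops reaction; 20 min later luminescence measured.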

[15] = Confirmation and Secondary Assay for Modulators of Hemoglobin Beta Chain Splicing at IVS2 654 locus (AID 910);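 also: HeLa cells stably carrying EGFP split by mutant beta-globin IVS2-654 intron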
In short: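 HeLa cells stably expressing EGFP interrupted by β-globin IVS2-654 intron, seeded overnight in Opti-MEM/2% FCS, then treated 2 days at 37 °C. Restored splicing read as total peak GFP intensity per well by laser scanning cytometry (488 nm excitation, 500–520 nm emission); 500 nM antisense PNA as control.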

[16] = biological target: Cytochrome P450 3A4 (Homo sapiens) (UniProt P08684); assay: qHTS Assay for Inhibitors and Substrates of Cytochrome P450 3A4 (AID 884); also: series mostly up to about 57 µM; nearly all actives have a fitted effect of over 50% in size
In short: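 20 nM human CYP3A4 with 25 uM Luciferin-PPXE (at KM) in 200 mM KPO4, preincubated 10 min with compound; NADPH regeneration started a 60 min RT reaction. Luciferin detected by luminescence, normalized to 57 uM ketoconazole as full inhibition.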

[17] = biological target: 3',5'-cyclic-AMP phosphodiesterase 4B (Homo sapiens) (UniProt Q07343); assay: qHTS Assay for Inhibitors of PDE-IV (AID 607; active = well fitted activation curve with a large enough effect in the main read-out, with a control signal flat, not every such curve was filed as active)
Chain of 3',5'-cyclic-AMP phosphodiesterase 4B (Homo sapiens) (Q07343 whole entry, looked up): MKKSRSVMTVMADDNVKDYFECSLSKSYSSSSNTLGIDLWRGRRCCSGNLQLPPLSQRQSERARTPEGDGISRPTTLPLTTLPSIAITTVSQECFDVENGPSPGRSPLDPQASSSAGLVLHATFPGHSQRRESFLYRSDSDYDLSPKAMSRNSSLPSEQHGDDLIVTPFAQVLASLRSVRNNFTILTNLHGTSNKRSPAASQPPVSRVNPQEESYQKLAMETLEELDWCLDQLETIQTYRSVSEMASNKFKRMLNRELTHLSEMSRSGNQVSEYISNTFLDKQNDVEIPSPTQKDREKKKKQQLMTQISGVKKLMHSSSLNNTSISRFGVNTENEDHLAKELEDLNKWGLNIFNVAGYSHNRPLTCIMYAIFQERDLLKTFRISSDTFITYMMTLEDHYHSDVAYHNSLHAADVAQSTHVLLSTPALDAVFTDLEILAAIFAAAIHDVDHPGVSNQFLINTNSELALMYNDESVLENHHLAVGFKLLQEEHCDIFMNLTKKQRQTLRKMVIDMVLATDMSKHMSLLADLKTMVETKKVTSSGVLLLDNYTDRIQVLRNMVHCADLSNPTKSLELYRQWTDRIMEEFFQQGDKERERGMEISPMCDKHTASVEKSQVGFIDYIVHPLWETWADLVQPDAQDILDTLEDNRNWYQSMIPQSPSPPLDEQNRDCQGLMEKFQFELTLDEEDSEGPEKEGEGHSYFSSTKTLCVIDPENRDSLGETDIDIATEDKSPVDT
In short: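 The readout is membrane depolarisation from a cAMP-sensing CNG channel, detected with a potential dye at ex 535/em 590. Cells were HEK293-derived (endogenous PDE-IV) at 1000 cells/well, titrated up to 22.9 uM final.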

[18] = biological target: Guanine nucleotide-binding protein G(i) subunit alpha-1 (Homo sapiens) (UniProt P63096); assay: qHTS Assay for Inhibitors of RGS12 GoLoco Motif Activity (Green Fluorophore) (AID 879);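 also: negative values mean loss of peptide binding seen as reduced polarization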
Chain of Guanine nucleotide-binding protein G(i) subunit alpha-1 (Homo sapiens) (P63096 whole entry, looked up): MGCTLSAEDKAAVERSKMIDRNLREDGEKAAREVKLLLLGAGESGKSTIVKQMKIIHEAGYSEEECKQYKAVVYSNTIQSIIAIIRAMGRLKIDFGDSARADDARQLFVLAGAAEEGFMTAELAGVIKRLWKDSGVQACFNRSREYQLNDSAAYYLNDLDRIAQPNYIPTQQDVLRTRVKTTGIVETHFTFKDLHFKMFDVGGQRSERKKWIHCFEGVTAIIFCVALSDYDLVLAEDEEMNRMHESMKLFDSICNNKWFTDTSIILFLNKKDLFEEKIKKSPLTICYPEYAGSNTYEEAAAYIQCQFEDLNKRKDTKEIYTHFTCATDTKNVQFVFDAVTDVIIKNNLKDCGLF
In short: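 Fluorescence polarization assay: 50 nM Gαi1 with 10 nM FITC-labeled RGS12 GoLoco peptide in 10 mM Tris pH 7.5, 150 mM NaCl, 0.1 mM GDP, 0.05% NP40, 10 min at room temperature with compound.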

[19] = biological target: Cytochrome P450 2C19 (Homo sapiens) (UniProt P33261); assay: qHTS Assay for Inhibitors and Substrates of Cytochrome P450 2C19 (AID 899); also: nearly all actives have a fitted effect of over 60% in size
Chain of Cytochrome P450 2C19 (Homo sapiens) (P33261 whole entry, looked up): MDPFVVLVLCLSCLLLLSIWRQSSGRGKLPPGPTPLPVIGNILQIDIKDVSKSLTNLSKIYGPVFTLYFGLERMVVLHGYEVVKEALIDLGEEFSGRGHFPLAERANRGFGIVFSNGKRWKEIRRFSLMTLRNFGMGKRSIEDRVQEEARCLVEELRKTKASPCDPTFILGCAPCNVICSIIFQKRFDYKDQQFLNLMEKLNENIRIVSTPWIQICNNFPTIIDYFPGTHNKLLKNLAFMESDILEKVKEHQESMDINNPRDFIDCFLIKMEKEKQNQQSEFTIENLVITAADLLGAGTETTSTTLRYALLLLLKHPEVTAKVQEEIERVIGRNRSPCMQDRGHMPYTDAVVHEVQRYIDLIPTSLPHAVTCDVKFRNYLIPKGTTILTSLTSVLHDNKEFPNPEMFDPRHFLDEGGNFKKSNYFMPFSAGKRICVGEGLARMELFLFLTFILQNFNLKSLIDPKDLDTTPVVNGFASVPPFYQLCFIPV
In short: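 Luminescent read-out of luciferin formed from Luciferin-H EGE (10uM, equal to KM). Enzyme 5nM in 50mM KPO4; compound added, 10 min at 37C, then NADPH regenerating system for 60 min at 37C. Full inhibition defined by 57uM ketoconazole.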

[20] = qHTS Assay for Identification of Small Molecule Agonists for Thrombopoietin (TPO) Signaling Pathway (AID 917)
In short: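 Reporter: GpIIb promoter–luciferase in murine Ba/F3 expressing human TPO receptor. Pre-starved of IL-3 overnight; compounds with 26 pM TPO, 24 hrs, 37 C/5% CO2; luminescence read.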

Measured: outcome

C=C1C[C@]23C[C@@]1(O)CC[C@H]2[C@@]12C=C[C@H](O)[C@@](C)(C(=O)O1)[C@H]2[C@@H]3C(=O)O
not listed: [14] | [15] | [16] | [17] | [18] | [19] | [20]
inactive: all other assays above

O=C(/C=C/C=C/c1ccc2c(c1)OCO2)N1CCCCC1
inactive: [14] | [15]

COc1ccc(CCC(=O)c2c(O)cc(O[C@@H]3O[C@H](CO)[C@@H](O)[C@H](O)[C@H]3O[C@@H]3O[C@@H](C)[C@H](O)[C@@H](O)[C@H]3O)cc2O)cc1O
not listed: [14] | [15] | [17] | [18] | [19] | [20]
inactive: all other assays above

CC(C)C[C@H](NC(=O)[C@@H]1O[C@H]1C(=O)O)C(=O)NCCCCN=C(N)N
inactive: [17] | [18] | [14] | [19] | [20]

CCc1cccc2c3c([nH]c12)[C@@](CC)(CC(=O)O)OCC3
inactive: [17]

C[C@]1(C2CCCC2)Cc2cc(OCC(=O)O)c(Cl)c(Cl)c2C1=O
inactive: [17] | [18] | [14] | [20]

CCOC(=O)C(CCc1ccccc1)NC(C)C(=O)N1Cc2ccccc2CC1C(=O)O (stereo unspecified)
inactive: [16] | [15]
